We go through three molecules from ChEMBL document CHEMBL1961873, “Compounds: GSK PKIS; Assays: Nanosyn kinase panel” (2012).

“And” between values parts separate entries of the source, which are not always exact repeats. Equal entries are not always repeated.

Assay [1] has as its target T1, Mitogen-activated protein kinase 12 (Homo sapiens) (UniProt P53778).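 Note: values are averaged p38gamma kinase inhibition readings, compounds tested at 1 µM.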
T1 sequence (whole entry): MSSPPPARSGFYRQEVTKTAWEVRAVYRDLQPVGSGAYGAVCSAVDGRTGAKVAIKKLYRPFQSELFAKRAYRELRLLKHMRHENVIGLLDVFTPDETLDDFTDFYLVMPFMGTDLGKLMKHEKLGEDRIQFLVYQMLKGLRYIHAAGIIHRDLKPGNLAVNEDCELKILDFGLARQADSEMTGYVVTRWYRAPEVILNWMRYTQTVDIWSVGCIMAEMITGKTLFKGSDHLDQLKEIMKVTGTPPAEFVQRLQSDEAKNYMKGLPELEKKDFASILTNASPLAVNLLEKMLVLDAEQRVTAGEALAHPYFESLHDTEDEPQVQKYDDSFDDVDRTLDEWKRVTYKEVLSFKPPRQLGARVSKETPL
The note with it: at 1 µM.

For assay [2], the target named is SRSF protein kinase 1 (Homo sapiens) (UniProt Q96SB4). The note with it: at 0.1 µM.
Sequence of SRSF protein kinase 1 (Homo sapiens) (Q96SB4 whole entry): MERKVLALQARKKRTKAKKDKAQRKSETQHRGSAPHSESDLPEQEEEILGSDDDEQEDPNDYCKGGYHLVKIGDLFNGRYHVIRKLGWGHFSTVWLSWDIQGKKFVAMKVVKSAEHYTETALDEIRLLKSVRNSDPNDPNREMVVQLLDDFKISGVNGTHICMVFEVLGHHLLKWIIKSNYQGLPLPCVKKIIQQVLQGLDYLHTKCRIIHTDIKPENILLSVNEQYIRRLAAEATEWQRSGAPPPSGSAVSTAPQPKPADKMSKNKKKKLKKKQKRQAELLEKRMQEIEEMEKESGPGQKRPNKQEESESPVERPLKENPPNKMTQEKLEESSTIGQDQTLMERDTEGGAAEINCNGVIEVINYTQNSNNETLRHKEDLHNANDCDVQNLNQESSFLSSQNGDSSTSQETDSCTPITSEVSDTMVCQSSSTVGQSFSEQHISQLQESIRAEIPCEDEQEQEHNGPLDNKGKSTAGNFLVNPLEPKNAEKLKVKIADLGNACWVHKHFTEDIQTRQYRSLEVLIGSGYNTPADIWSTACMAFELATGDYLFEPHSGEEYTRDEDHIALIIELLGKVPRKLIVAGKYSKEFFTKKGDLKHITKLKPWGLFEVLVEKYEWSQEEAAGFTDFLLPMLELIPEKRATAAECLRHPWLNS
For assay [3] the target is unchanged. The note with it: at 1 µM.
The target in assay [4] is Phosphatidylinositol 4,5-bisphosphate 3-kinase catalytic subunit alpha isoform (Homo sapiens) (UniProt P42336). The note with it: at 0.1 µM.
Sequence of Phosphatidylinositol 4,5-bisphosphate 3-kinase catalytic subunit alpha isoform (Homo sapiens) (P42336 whole entry, canonical isoform): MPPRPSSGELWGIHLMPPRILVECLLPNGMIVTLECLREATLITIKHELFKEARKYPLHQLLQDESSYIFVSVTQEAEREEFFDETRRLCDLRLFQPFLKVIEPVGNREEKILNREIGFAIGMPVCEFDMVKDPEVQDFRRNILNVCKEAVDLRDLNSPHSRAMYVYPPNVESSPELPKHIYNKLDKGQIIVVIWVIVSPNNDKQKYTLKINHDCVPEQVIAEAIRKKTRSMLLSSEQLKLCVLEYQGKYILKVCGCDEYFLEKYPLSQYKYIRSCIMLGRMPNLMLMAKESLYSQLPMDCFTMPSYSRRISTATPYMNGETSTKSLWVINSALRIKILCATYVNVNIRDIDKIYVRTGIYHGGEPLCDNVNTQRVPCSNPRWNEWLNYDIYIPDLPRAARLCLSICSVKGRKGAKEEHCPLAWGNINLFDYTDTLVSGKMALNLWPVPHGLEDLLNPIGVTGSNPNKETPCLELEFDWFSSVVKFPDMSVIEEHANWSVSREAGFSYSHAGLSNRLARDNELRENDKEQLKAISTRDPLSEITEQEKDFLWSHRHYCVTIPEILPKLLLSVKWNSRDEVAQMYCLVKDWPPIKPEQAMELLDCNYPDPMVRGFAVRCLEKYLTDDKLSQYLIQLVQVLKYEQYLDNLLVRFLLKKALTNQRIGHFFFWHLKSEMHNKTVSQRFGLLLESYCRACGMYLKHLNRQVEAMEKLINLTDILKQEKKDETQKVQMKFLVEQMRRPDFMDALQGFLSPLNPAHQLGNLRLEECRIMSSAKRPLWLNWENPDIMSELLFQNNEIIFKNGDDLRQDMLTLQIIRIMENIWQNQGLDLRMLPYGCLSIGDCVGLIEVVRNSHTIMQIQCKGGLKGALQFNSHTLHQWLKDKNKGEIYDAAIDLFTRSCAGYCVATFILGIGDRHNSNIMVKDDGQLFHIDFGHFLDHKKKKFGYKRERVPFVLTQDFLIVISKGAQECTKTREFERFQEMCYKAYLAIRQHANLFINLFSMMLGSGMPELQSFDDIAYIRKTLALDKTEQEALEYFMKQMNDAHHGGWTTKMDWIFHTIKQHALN
Assay [5] shares this target. The note with it: at 1 µM.
Assay [6] addresses T2, Phosphatidylinositol 4,5-bisphosphate 3-kinase catalytic subunit delta isoform (Homo sapiens) (UniProt O00329).
T2 sequence (whole entry): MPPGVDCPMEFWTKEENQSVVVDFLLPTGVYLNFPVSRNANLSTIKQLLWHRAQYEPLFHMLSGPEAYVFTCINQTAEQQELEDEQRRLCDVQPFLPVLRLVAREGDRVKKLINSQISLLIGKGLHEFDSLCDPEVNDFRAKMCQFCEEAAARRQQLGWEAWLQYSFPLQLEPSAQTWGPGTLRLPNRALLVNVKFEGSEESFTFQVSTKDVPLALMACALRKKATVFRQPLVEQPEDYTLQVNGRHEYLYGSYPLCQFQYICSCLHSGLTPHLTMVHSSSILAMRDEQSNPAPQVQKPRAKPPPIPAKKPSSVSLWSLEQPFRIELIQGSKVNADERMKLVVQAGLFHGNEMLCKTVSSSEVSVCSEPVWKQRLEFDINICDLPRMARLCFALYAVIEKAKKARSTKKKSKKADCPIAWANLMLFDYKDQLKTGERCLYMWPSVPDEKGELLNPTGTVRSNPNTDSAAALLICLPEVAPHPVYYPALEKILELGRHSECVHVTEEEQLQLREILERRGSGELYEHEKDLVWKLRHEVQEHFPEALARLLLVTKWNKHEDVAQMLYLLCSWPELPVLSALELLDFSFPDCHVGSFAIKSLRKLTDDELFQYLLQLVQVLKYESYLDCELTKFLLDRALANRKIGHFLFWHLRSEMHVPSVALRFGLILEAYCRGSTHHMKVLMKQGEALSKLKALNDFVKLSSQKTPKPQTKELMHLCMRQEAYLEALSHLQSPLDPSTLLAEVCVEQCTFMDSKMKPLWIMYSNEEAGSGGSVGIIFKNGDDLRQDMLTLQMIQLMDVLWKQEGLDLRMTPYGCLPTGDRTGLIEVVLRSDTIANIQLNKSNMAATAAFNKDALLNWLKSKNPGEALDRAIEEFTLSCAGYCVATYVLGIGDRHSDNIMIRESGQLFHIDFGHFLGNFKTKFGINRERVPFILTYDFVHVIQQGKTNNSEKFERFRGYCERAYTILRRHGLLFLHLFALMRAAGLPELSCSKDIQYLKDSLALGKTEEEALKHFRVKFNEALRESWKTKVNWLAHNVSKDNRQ
The note with it: at 0.1 µM.

Assay [7] addresses T2, Phosphatidylinositol 4,5-bisphosphate 3-kinase catalytic subunit delta isoform (Homo sapiens). The note with it: at 1 µM.
In assay [8] the target is Phosphatidylinositol 4-kinase beta (Homo sapiens) (UniProt Q9UBF8). The note with it: at 0.1 µM.
Sequence of Phosphatidylinositol 4-kinase beta (Homo sapiens) (Q9UBF8 2-816 limits assumed): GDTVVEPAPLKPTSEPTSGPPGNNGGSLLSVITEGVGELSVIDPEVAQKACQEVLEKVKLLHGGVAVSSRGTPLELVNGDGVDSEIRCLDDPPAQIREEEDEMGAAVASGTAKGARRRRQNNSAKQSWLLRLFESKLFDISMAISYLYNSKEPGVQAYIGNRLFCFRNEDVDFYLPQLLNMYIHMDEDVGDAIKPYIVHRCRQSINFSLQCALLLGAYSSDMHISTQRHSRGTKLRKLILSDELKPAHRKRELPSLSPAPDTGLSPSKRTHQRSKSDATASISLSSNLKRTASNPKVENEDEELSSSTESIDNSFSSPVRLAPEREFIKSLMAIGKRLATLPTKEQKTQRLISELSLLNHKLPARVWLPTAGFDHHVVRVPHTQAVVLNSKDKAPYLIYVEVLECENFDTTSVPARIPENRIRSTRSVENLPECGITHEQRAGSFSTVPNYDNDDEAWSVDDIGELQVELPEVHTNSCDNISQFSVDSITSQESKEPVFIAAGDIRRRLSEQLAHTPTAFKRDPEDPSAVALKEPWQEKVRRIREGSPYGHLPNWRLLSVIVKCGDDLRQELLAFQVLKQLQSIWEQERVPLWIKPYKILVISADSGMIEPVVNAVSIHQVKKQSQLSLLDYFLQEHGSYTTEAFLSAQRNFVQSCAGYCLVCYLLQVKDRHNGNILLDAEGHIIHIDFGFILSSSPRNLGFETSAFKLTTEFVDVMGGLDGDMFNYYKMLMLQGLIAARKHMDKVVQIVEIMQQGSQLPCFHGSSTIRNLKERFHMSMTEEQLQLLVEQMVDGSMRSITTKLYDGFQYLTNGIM
For assay [9] the target is unchanged. The note with it: at 1 µM.
Assay [10] has as its target Sphingosine kinase 1 (Homo sapiens) (UniProt Q9NYA1). The note with it: at 0.1 µM.
Assay [11] shares this target. The note with it: at 1 µM.
The target in assay [12] is T3, Sphingosine kinase 2 (Homo sapiens) (UniProt Q9NRA0).
T3 sequence (whole entry): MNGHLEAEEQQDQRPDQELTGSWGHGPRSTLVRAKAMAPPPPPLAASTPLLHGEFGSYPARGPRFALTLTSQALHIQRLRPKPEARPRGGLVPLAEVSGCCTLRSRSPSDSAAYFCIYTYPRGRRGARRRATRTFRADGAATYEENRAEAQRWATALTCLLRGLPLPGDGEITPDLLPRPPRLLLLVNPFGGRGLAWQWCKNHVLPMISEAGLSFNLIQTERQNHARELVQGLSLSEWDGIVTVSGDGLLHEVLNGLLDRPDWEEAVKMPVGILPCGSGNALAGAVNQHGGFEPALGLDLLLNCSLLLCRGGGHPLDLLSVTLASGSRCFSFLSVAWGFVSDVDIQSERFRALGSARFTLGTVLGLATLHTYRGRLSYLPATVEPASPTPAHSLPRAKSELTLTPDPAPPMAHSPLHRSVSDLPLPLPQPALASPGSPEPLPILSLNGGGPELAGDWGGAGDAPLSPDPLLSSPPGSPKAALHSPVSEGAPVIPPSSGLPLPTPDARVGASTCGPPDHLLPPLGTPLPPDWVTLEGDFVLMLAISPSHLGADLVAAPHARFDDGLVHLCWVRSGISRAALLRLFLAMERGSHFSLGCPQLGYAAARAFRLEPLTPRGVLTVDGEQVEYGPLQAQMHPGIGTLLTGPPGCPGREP
The note with it: at 0.1 µM.

Assay [13] deals with T3, Sphingosine kinase 2 (Homo sapiens). The note with it: at 1 µM.
For assay [14], the target named is Casein kinase II subunit alpha (Homo sapiens) (UniProt P68400). The note with it: at 0.1 µM.
Sequence of Casein kinase II subunit alpha (Homo sapiens) (P68400 whole entry, looked up): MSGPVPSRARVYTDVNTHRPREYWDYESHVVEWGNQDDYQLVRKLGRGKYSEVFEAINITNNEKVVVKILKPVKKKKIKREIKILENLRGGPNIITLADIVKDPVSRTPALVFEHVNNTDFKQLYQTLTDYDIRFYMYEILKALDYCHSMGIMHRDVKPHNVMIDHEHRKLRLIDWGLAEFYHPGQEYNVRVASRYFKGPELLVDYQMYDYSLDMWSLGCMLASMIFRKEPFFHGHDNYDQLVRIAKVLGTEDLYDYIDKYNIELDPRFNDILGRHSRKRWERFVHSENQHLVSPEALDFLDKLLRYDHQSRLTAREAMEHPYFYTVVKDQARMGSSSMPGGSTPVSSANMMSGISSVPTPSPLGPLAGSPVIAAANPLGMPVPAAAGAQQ
For assay [15] the target is unchanged. The note with it: at 1 µM.
Assay [16] addresses T4, Inhibitor of nuclear factor kappa-B kinase subunit alpha (Homo sapiens) (UniProt O15111).
T4 sequence (whole entry): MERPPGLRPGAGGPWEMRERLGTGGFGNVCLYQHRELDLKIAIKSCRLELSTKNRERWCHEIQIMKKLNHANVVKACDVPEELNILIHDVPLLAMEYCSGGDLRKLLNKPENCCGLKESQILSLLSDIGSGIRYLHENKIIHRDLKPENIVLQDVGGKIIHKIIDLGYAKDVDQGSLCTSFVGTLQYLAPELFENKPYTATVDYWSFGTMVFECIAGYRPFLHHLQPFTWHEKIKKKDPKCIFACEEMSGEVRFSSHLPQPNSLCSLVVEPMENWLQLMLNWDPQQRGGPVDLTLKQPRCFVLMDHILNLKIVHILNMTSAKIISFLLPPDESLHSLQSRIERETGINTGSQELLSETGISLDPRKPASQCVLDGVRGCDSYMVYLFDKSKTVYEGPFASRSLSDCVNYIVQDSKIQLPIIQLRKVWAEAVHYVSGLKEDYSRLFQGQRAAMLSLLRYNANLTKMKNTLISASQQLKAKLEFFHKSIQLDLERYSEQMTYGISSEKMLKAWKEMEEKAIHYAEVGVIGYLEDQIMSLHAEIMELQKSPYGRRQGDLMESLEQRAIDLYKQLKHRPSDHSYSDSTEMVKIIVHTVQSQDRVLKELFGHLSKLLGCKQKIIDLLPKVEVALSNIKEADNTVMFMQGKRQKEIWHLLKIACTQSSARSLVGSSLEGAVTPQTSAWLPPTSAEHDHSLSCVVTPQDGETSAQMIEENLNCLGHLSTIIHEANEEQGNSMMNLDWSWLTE
The note with it: at 0.1 µM.

For assay [17], the target named is T4, Inhibitor of nuclear factor kappa-B kinase subunit alpha (Homo sapiens). The note with it: at 1 µM.
The target in assay [18] is T5, Inhibitor of nuclear factor kappa-B kinase subunit beta (Homo sapiens) (UniProt O14920).
T5 sequence (whole entry): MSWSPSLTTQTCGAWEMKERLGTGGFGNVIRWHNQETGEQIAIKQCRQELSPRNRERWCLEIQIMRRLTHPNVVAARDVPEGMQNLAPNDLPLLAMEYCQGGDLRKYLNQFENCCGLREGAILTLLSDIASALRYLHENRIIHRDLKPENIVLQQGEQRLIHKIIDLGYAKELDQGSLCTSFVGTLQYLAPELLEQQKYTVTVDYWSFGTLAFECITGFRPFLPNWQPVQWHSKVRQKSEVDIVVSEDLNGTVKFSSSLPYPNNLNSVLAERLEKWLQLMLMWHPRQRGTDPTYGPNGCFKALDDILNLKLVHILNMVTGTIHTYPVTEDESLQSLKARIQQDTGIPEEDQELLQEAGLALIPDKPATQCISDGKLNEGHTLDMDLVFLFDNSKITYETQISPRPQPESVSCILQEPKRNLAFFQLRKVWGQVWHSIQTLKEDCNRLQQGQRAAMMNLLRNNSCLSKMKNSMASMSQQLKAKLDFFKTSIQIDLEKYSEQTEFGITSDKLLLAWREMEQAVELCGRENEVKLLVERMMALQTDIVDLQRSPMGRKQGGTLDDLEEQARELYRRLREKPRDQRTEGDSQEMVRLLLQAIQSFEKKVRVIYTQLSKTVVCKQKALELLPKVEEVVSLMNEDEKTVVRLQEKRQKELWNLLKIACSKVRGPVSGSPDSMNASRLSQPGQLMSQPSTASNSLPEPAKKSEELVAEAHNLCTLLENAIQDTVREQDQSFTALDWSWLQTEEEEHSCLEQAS
The note with it: at 0.1 µM.

Assay [19] has as its target T5, Inhibitor of nuclear factor kappa-B kinase subunit beta (Homo sapiens). The note with it: at 1 µM.
The target of assay [20] is T6, Inhibitor of nuclear factor kappa-B kinase subunit epsilon (Homo sapiens) (UniProt Q14164).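 Note: mean inhibition of IKKε reported, from the GSK PKIS dataset.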
T6 sequence (whole entry): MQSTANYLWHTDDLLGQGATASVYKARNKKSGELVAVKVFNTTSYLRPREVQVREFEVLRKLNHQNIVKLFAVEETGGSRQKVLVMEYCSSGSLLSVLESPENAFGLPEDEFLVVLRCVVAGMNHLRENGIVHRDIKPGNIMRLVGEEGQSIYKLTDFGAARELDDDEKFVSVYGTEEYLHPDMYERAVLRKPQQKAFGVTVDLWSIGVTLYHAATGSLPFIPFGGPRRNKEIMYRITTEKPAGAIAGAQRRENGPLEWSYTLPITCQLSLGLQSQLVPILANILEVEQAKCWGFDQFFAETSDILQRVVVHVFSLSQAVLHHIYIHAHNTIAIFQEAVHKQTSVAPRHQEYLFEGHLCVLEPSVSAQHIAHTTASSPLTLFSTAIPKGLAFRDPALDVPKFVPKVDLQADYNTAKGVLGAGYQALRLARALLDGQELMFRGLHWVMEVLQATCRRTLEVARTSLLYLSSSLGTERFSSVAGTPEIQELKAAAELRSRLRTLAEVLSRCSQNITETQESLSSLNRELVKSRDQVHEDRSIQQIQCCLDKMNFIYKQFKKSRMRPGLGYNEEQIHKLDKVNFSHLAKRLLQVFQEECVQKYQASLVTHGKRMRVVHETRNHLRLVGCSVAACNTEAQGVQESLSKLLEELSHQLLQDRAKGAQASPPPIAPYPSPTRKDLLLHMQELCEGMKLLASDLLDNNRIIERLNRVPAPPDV
The note with it: at 0.1 µM.

Sequence of Sphingosine kinase 1 (Homo sapiens) (Q9NYA1 whole entry): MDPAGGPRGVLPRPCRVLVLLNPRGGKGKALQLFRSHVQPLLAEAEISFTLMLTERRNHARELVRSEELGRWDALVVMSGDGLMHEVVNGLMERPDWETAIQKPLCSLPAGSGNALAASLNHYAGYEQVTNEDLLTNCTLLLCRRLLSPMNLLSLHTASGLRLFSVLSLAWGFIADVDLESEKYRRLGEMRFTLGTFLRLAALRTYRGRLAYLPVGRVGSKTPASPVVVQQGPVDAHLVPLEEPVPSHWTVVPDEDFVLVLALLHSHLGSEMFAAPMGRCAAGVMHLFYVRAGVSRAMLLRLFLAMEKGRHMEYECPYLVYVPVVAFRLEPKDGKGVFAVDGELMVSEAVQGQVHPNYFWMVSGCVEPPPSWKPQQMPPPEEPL

Consider `O=C(Nc1n[nH]c2nnc(-c3cccnc3)cc12)C1CC1`, for which the inhibition was 3.03% in assay [1]; -1.16% in [2]; -0.28% in assay [3]; 0.13% in [4]; 1.26% in assay [5]; 1.05% in [6]. Moreover, the inhibition is 1.67% in assay [7]; -1.26% in assay [8]; 3.04% in assay [9]; 1.36% in assay [10]; -2.26% in [11]; -0.36% in assay [12]. The inhibition is -1.77% in assay [13]; 3.14% in assay [14]; 5.42% in assay [15]; 0.84% in assay [16]; -0.73% in assay [17]; 1.55% in [18]. The values for the inhibition in assay [19] and in [20] were 1.04% and -2.46%, respectively.
On to `Nc1ncnc2occ(-c3ccc(NC(=O)Nc4cc(C(F)(F)F)ccc4F)cc3)c12`, for which the inhibition in [1] is 52% and 44.9%; in [2], 1.86% and 3.34%; in assay [3], 28.9% and 22%; in assay [4], 0.21% and -1.3%; in [5], 1.36% and 0.28%; in assay [6] it was 1.09% and -2.88%. The inhibition was 2.46% and -0.2% in [7]; 0.95% and 17.2% in assay [8]; 10.9% and 7.67% in [9]; 3.31% and 0.73% in assay [10]; -0.65% and 1.59% in assay [11]; -1.33% and 0% in [12]. In addition, the inhibition in [13] is 11.6% and 0%; in assay [14], 2.39% and -3.9%; in assay [15], 6.35% and 0.16%; in assay [16], 5.79% and 7.04%; in assay [17] it was 6.73% and 11.3%; in assay [18], 1.45% and -2.16%. For the same molecule, the inhibition is 2.13% and 1.62% in [19]; 1.57% and 0.44% in assay [20].
For the molecule `CS(=O)(=O)CCNCc1ccc(-c2ccc3ncnc(Nc4ccc(OCc5cccc(C(F)(F)F)c5)cc4)c3c2)o1`, the inhibition is 6.4% in assay [1]; -2% in [2]; -2.32% in assay [3]; 4.42% in assay [4]; 4.38% in assay [5]; 0.9% in assay [6]. For the same molecule, the inhibition was 1.81% in assay [7]; 0.98% in assay [8]; -0.43% in [9]; 1.49% in assay [10]; 0.32% in assay [11]; 0.1% in [12]. Further, the inhibition was determined as 0.04% in assay [13]; 5.1% in assay [14]; 4.66% in [15]; 3.34% in assay [16]; 4.53% in [17]; 4.47% in [18]. The inhibition amounted to 8.68% in [19] and 4.74% in assay [20].
